Measurements published in PubChem BioAssay (NCI).
The panel holds about 79,000 compounds, 15% with a hit somewhere; the sample as a whole holds those more often. Values without a mark were called inactive. Calls of active or inactive are those of the source. Rule as the data show it: active = growth inhibition above about 70%; inactive = the rest.

Columns and labels:
[1] = NCI Yeast Anticancer Drug Screen. Data for the rad50 strain (AID 155);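 also: 0% = growth of vehicle-only cultures of the same strain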; details: S. cerevisiae rad50 strain growth inhibition; at 50.0 µM; stronger effect = higher value
Outline: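 Cells are treated with compound, grown, and their growth is then scored against vehicle-only cultures of the same repair-deficient yeast strain.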

[2] = NCI Yeast Anticancer Drug Screen. Data for the mec2-1 strain (AID 157); details: S. cerevisiae mec2-1 strain, at 50.0 µM, stronger effect = higher value
Outline: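 Vehicle-treated cultures served as reference for growth inhibition of compound-exposed mec2-1 yeast.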

[3] = NCI Yeast Anticancer Drug Screen. Data for the sgs1 mgt1 strain (AID 161);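 also: 0% = growth of cultures given vehicle only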; details: S. cerevisiae sgs1 mgt1 strain, at 50.0 µM, stronger effect = higher value
Outline: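 Inhibition of yeast growth, normalised to vehicle-treated controls, is reported for a strain bearing genetic alterations in DNA damage repair.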

[4] = NCI Yeast Anticancer Drug Screen. Data for the cln2 rad14 strain (AID 165);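 also: 0% = growth equal to vehicle treated cultures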; details: S. cerevisiae cln2 rad14 strain, at 50.0 µM, stronger effect = higher value
Outline: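 Each compound was tested on cln2 rad14 yeast. Inhibition of growth was calculated against vehicle-exposed controls.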

[5] = NCI Yeast Anticancer Drug Screen. Data for the bub3 strain (AID 167); details: S. cerevisiae bub3 mutant strain, at 50.0 µM, stronger effect = higher value
Outline: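 Part of a panel of yeast mutants defective in DNA damage repair or cell cycle regulation. Each strain is grown with compound, and inhibition is calculated relative to solvent-treated cultures.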

[6] = NCI Yeast Anticancer Drug Screen. Data for the mlh1 rad18 strain (AID 175); details: S. cerevisiae mlh1 rad18 strain growth inhibition; at 50.0 µM; stronger effect = higher value
Outline: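 Vehicle-treated cultures served as the reference for growth inhibition in a yeast strain carrying DNA damage repair alterations exposed to each compound.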

Row | SMILES | growth inhibition [1] [%] | growth inhibition [2] [%] | growth inhibition [3] [%] | growth inhibition [4] [%] | growth inhibition [5] [%] | growth inhibition [6]
1 | CCC1CCC(OC(=O)Nc2cccc3ccccc23)CC1 (stereo not given) | 12.2 | -26.1 | -5.35 | 3.7 | 4.85 | -10.4%
2 | CNc1ccc(Cl)cc1C(N)=O | 2.8 | 6.9 | 28.7 | -3.25 | 7.05 | 19.9%
3 | COC(=O)c1ccc(SCCC2(COS(C)(=O)=O)OCCO2)cc1 | 18.6 | -16.9 | 1.35 | 18.7 | 1.4 | -4.1%
4 | O=C(NNC(=O)c1ccc(Cl)cc1Cl)c1ccc2ccccc2c1 | 9.4 | -42 | -14.4 | 6 | -0.1 | -0.55%
5 | Cc1c(C)c(O)c2c(c1C)C(C)C(=O)OC2=O (stereo not given) | 1.2 | -37.8 | -13.2 | 10 | -19.3 | -0.15%
6 | CCC(C)C(C)/C(C)=N/Nc1ccc([N+](=O)[O-])cc1[N+](=O)[O-] (stereo not given) | 13.7 | -10 | 0.25 | -34.9 | 6.6 | -26.4%
7 | COc1cc(C2SC(N)=Nc3c2c(C)nn3C(=O)c2ccc(Cl)cc2)ccc1O (stereo not given) | -36.7 | 15.8 | -9.55 | -30.4 | 16.8 | -10.2%
8 | COc1cccc(C2c3cc4c(cc3OC(N3CCOCC3)C2C)OCO4)c1OC (stereo not given) | -25.4 | -10.1 | -7.85 | 2.55 | -2.05 | -6.1%
9 | Cn1nnc(CC[N+]2(C)CCOCC2)n1 | -3.35 | 3.45 | -3.35 | -24.5 | 6.05 | 3.9%
10 | O=C(CNc1ccccc1)c1ccc(O)c(C(=O)O)c1 (tested in a mixture with another compound) | -8.5 | -12.3 | -11.3 | -5.35 | -0.7 | 0.95%
11 | COc1cc(=O)n2c3ccccc3n(C)c2c1C#N | -9.75 | -16.9 | -0.95 | -0.25 | -4.35 | 41.8%
12 | Clc1cnc2ccccc2c1 | 24.4 | 6 | 14.1 | 22.8 | 2.7 | 28.8%
13 | O=C(O)C(=Cc1ccnc2ccccc12)C(=O)O | 7.75 | -13.7 | -35.8 | 15.7 | -52.2 | 3.5%
14 | O=c1nnc(O)c2ccn(O)cc1-2 | -34.6 | -19 | 1.65 | -40.1 | -8.95 | -7.4%
15 | C/C(=N/NC(=O)c1ccncc1)C(F)(F)F | -29.8 | 5.75 | -25.9 | -6.85 | 14 | 7.85%
16 | CN(C)CC(C(N)=O)C(N)=O | -26.1 | -18.8 | -19.8 | 9.6 | -10.5 | 7.45%
17 | CCC(=O)Nc1cc(Cl)c(Cl)cc1C | -8.7 | -12.4 | -13.5 | -85.8 | -27.2 | -12%
18 | CN(C)c1ccc(C=C2/C(=N\O)c3ccccc3/C2=N/O)cc1 | -1.5 | 38.1 | 39 | -8.2 | 34.2 | 48.1%

Row | SMILES | growth inhibition [1] [%] | growth inhibition [2] [%] | growth inhibition [3] [%] | growth inhibition [4] [%] | growth inhibition [5] [%] | growth inhibition [6]
19 | COC(=O)C1C(O)C(C(=O)OC)C(C)N(C)C1C (stereo not given) | 7.35 | -14.4 | -41.5 | -26.1 | -18.2 | -4.45%
20 | CC(C(=O)O)N(CCC#N)CCC#N (stereo not given) | 17.8 | -6.05 | -0.5 | 0.1 | 2.35 | 3.4%
21 | CC1OC(c2c(Cl)cccc2[N+](=O)[O-])OC1C (stereo not given) | 3.5 | -9.2 | 5.6 | 0.5 | -7.6 | 20%
22 | CC1/C(=N\Nc2ccc([N+](=O)[O-])cc2[N+](=O)[O-])CCC2C1(C)CCC1C2(C)CCC2(C)C3CC(C)(C)CCC3(C)CCC12C (stereo not given) | -5.8 | -9.1 | 9.8 | -16.6 | 13.2 | 6.25%
23 | CCCN(CCCCC(NC(C)=O)C(=O)NCc1ccccc1)C(=O)NC (stereo not given) | -26.9 | -27.8 | -13.1 | 17.9 | -18.9 | -14.5%
24 | CC(=O)C(=C(c1ccccc1)c1ccccc1)c1ccccc1 | -51.4 | -7.8 | -32.9 | -1.4 | -46.6 | 7.6%
25 | CC1Oc2ccc3ccccc3c2C(C)N1C (stereo not given) | -0.55 | 1.9 | -6.45 | -4.85 | 1.3 | 16.9%
26 | O=C(Nc1ccc(S(=O)(=O)N2CCCCC2)cc1)OC1CCCCCC1 | 10.1 | 1.1 | -8.5 | 14.5 | -4.05 | 10.6%
27 | Clc1c(Cl)c(Cl)c(CSCc2c(Cl)c(Cl)c(Cl)c(Cl)c2Cl)c(Cl)c1Cl | -16.2 | -7 | -12.2 | -31.9 | 2.1 | -13.3%
28 | COc1c(Cl)c(Cl)c2ncc(Cl)cc2c1Cl | -3.7 | -3.3 | -3.5 | -29.1 | 14.8 | -14.9%
29 | N#C/C(=C1\OC(=O)C(c2ccc(Br)cc2)=C1O)c1ccc(Br)cc1 | 8.15 | 2.45 | -4 | 5.3 | -3.85 | 26.4%
30 | CN1Cc2ccccc2[C@H]2C(c3ccccc3)=NN(c3ccccc3)[C@H]21 | 39.6 | 26.9 | 59.2 | 9.6 | 41.2 | 37.2%
31 | COc1ccc(/C=C/C(=O)c2sc(NC(=S)NC(=O)c3ccc(Cl)cc3)nc2C)cc1OC | 16.2 | 13.2 | 28.6 | 9.8 | -1.6 | 7.2%
32 | [O-][n+]1cscc1-c1nc2ccccc2[nH]1 | 7.45 | -13.2 | -2.95 | 10.2 | -7.8 | -7.5%
33 | CNC(=O)OCc1c(COC(=O)NC)c(-c2ccccc2)n(-c2ccccc2)c1C | 24.4 | 27.8 | 44.8 | 37.9 | 22.9 | 88.1% (active)
34 | CCNc1ncnc2sc(SCc3ccccc3)nc12 | -39.3 | -20.8 | -12.7 | -0.6 | -31.1 | -37.1%
35 | CC1COCC(C)N1CC(OCc1ccccc1)c1ccccc1 (stereo not given) | -5.7 | -2.2 | -15.4 | -52.2 | -7.9 | -15.5%
